{
  "source": "ChEMBL document CHEMBL2218924",
  "about": "“A broad activity screen in support of a chemogenomic map for kinase signalling research and drug discovery” (Biochem J, 2013)",
  "key": {"[1]": {"biological_target": "T1, Ephrin type-A receptor 3 (Homo sapiens) (UniProt P29320)", "T1 sequence (whole entry)": "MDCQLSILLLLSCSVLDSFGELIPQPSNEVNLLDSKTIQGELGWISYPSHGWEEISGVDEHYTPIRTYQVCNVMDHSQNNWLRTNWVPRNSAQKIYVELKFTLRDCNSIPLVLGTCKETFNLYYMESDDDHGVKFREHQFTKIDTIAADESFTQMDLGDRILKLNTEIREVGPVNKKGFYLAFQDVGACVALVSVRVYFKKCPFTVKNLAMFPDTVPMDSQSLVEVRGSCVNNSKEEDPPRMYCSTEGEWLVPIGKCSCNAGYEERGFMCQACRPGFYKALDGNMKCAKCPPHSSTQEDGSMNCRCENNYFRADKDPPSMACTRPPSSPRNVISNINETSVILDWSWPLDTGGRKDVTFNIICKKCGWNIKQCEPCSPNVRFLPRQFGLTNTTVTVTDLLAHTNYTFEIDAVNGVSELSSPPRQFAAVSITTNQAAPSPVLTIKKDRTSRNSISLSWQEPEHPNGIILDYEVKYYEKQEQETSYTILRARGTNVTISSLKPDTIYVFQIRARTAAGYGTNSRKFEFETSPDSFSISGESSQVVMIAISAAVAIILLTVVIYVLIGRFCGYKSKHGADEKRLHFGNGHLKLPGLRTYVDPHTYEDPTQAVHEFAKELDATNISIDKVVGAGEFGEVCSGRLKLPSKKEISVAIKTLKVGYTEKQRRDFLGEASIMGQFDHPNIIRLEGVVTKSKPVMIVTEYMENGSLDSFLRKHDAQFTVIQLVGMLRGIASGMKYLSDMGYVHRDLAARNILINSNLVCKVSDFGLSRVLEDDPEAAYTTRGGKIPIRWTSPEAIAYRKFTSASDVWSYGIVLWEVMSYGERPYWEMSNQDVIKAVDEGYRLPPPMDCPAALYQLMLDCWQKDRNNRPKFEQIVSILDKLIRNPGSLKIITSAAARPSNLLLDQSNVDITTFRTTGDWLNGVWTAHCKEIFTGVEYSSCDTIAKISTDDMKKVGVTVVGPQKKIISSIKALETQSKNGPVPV", "settings": "at 10 µM"}, "[2]": {"biological_target": "Ephrin type-A receptor 4 (Homo sapiens) (UniProt P54764)", "settings": "at 10 µM"}, "[3]": {"biological_target": "Ephrin type-A receptor 5 (Homo sapiens) (UniProt P54756)", "sequence (P54756 whole entry)": "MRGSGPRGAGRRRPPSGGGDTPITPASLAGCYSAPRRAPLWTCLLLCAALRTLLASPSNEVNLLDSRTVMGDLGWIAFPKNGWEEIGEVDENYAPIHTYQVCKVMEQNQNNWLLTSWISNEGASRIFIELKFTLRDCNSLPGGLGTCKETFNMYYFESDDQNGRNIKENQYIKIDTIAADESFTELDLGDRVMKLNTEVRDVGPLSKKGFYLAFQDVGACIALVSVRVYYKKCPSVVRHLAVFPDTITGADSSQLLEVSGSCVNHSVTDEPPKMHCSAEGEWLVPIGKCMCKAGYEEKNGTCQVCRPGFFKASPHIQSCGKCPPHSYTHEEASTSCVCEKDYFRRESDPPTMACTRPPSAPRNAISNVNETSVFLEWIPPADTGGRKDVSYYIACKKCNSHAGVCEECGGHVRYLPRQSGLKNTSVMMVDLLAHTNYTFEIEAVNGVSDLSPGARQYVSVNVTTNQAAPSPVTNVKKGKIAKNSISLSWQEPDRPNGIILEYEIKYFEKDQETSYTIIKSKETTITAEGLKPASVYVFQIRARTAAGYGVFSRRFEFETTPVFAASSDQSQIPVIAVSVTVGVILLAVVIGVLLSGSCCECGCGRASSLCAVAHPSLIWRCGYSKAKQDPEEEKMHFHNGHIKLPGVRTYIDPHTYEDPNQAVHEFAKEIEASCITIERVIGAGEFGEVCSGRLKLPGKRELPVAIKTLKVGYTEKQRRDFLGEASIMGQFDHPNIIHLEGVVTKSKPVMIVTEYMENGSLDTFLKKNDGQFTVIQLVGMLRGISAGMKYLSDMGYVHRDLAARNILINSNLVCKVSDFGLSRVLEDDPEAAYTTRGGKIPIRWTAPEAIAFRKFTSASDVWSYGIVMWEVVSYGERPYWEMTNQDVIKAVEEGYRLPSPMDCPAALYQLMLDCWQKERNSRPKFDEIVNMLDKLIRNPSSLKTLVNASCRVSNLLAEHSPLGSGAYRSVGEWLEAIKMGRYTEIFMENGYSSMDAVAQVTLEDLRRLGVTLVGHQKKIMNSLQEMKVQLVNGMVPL", "settings": "at 1 µM"}, "[4]": {"biological_target": "Ephrin type-A receptor 5 (Homo sapiens) (UniProt P54756)", "settings": "at 10 µM"}, "[5]": {"biological_target": "Ephrin type-A receptor 7 (Homo sapiens) (UniProt Q15375)", "sequence (Q15375 28-998 limits assumed)": "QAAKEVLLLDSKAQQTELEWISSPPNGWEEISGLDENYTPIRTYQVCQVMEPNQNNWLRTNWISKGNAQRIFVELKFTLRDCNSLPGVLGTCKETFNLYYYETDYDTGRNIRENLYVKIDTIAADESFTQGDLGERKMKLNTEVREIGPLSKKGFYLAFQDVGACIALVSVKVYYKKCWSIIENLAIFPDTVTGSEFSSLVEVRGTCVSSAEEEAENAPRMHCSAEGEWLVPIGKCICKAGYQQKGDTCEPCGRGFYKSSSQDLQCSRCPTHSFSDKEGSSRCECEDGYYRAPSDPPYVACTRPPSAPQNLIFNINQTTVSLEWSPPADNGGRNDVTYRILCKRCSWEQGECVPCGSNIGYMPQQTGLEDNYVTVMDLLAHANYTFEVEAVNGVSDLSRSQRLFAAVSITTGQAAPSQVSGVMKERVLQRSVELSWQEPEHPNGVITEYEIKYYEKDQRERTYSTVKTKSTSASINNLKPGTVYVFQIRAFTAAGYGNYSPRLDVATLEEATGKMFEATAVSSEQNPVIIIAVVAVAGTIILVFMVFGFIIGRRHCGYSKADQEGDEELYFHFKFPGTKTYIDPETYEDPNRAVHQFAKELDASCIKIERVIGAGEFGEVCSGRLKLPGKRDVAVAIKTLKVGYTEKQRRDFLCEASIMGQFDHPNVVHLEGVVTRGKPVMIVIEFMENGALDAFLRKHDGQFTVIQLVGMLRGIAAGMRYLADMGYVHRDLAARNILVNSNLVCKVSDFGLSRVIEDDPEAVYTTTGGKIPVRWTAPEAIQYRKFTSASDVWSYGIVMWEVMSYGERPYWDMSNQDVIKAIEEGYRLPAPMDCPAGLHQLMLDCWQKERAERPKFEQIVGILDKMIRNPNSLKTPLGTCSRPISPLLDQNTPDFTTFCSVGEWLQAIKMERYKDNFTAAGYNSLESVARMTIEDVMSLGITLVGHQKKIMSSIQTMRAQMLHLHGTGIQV", "settings": "at 1 µM"}, "[6]": {"biological_target": "Ephrin type-A receptor 7 (Homo sapiens) (UniProt Q15375)", "settings": "at 10 µM"}, "[7]": {"biological_target": "T2, Ephrin type-A receptor 8 (Homo sapiens) (UniProt P29322)", "T2 sequence (whole entry)": "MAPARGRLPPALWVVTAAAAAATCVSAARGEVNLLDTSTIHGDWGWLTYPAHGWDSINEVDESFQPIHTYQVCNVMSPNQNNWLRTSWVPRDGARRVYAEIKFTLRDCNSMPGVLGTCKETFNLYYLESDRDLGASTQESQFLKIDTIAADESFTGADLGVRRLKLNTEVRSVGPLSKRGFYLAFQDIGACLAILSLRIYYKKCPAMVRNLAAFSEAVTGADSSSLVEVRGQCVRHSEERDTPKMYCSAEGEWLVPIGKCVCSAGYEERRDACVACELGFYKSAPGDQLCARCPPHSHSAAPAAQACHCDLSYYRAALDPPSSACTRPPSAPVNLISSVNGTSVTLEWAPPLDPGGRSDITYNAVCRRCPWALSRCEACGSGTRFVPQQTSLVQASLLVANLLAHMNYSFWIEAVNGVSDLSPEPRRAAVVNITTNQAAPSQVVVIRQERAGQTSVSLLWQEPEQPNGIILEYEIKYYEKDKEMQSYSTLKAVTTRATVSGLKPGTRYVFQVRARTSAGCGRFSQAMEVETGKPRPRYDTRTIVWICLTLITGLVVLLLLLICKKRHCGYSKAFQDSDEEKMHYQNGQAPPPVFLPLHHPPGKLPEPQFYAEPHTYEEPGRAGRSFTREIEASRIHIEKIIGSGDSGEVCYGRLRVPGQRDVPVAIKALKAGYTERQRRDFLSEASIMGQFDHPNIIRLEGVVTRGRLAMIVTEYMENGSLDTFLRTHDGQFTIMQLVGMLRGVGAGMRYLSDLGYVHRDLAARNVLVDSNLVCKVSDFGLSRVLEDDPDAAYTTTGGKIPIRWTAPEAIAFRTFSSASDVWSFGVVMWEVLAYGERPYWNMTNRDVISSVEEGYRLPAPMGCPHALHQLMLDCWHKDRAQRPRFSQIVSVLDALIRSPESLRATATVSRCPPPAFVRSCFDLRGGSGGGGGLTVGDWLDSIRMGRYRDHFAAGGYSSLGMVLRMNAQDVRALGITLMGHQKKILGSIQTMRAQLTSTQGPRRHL", "settings": "at 1 µM"}, "[8]": {"biological_target": "T2, Ephrin type-A receptor 8 (Homo sapiens)", "settings": "at 10 µM"}, "[9]": {"biological_target": "T3, Ephrin type-B receptor 1 (Homo sapiens) (UniProt P54762)", "T3 sequence (whole entry)": "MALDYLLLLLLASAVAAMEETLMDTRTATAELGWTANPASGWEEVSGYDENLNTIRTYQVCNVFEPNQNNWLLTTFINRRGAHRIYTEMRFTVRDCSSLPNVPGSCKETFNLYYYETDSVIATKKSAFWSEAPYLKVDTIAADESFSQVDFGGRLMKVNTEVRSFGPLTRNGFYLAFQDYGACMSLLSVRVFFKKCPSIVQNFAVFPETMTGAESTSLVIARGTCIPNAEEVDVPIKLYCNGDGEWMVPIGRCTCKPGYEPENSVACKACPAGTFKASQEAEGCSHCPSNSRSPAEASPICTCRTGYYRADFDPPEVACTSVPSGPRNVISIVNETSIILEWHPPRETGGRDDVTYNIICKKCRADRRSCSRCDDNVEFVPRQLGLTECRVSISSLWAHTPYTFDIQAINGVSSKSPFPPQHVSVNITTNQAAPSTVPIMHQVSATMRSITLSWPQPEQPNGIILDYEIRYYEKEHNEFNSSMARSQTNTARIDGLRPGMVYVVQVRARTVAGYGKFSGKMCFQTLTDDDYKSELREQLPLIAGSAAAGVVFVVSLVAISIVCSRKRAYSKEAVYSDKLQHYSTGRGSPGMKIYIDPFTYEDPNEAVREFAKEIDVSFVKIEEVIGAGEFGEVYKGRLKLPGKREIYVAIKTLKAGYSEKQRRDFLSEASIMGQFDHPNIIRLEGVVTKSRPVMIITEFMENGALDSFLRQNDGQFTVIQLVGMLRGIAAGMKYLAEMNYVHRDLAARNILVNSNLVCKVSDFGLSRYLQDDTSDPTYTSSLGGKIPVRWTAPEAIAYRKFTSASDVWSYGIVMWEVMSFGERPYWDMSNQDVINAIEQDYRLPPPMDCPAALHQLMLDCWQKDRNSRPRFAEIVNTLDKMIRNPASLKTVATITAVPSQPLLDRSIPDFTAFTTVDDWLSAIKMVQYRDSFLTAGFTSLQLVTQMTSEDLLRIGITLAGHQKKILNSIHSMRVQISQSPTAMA", "settings": "at 1 µM"}, "[10]": {"biological_target": "T3, Ephrin type-B receptor 1 (Homo sapiens)", "settings": "at 10 µM"}, "[11]": {"biological_target": "T4, Ephrin type-B receptor 4 (Homo sapiens) (UniProt P54760)", "T4 sequence (whole entry)": "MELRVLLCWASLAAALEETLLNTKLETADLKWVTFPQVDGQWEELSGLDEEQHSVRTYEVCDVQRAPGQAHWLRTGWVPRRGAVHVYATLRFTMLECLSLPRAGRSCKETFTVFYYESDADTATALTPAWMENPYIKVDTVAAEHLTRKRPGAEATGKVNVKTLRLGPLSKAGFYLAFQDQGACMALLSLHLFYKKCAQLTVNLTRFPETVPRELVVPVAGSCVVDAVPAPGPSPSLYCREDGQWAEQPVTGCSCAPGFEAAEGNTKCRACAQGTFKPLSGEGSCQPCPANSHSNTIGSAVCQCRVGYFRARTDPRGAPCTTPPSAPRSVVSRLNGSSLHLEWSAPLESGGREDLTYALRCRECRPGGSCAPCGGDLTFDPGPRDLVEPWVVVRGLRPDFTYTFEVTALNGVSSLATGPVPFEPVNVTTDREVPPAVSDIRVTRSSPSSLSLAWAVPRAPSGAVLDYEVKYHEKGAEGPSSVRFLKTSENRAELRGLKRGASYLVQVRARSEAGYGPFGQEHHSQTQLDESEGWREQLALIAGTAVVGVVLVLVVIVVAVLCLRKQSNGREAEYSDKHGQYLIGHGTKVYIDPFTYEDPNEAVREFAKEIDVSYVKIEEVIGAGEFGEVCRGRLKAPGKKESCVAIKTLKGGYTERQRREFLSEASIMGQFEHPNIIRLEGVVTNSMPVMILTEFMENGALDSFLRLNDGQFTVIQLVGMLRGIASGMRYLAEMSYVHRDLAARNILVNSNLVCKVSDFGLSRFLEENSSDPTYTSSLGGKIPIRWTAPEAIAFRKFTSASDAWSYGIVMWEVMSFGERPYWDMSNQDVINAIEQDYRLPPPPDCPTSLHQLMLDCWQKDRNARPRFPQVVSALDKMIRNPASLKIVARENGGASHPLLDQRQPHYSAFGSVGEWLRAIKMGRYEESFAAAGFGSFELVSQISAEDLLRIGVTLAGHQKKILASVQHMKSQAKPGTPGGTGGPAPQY", "settings": "at 1 µM"}, "[12]": {"biological_target": "T4, Ephrin type-B receptor 4 (Homo sapiens)", "settings": "at 10 µM"}, "[13]": {"biological_target": "Receptor tyrosine-protein kinase erbB-4 (Homo sapiens) (UniProt Q15303)", "sequence (Q15303 whole entry)": "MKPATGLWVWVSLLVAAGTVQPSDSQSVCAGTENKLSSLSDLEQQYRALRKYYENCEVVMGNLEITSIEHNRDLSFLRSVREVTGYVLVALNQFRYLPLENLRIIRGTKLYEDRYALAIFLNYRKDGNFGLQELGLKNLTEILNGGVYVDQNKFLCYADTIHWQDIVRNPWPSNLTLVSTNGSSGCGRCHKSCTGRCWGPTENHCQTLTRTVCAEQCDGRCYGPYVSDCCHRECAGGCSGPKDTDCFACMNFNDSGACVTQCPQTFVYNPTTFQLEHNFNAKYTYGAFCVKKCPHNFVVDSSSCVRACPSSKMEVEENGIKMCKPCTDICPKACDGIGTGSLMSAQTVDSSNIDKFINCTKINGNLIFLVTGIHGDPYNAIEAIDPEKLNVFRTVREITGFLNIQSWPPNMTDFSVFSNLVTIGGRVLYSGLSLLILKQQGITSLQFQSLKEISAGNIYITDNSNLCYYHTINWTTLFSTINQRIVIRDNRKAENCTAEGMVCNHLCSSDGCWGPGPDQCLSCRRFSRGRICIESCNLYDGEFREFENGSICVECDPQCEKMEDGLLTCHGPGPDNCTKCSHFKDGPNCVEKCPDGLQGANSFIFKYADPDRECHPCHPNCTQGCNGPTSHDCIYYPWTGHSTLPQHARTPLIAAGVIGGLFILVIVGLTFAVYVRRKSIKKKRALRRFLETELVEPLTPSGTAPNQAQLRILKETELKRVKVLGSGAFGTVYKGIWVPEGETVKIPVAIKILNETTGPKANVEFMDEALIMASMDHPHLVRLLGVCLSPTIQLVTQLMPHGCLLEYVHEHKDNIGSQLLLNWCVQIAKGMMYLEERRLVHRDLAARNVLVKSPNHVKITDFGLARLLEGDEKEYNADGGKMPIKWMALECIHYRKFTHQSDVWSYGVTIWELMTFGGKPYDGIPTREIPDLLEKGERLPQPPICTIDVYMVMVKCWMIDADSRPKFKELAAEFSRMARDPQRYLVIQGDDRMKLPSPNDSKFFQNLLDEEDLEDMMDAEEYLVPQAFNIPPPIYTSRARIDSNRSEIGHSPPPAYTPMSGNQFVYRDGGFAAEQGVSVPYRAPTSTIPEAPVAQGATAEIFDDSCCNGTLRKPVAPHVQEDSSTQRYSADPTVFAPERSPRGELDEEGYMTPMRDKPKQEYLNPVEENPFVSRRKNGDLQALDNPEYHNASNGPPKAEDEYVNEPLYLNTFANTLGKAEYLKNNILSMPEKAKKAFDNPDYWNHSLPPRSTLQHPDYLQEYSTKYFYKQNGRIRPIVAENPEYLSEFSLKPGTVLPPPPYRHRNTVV", "settings": "at 1 µM"}, "[14]": {"biological_target": "Receptor tyrosine-protein kinase erbB-4 (Homo sapiens) (UniProt Q15303)", "settings": "at 10 µM"}, "[15]": {"biological_target": "Focal adhesion kinase 1 (Homo sapiens) (UniProt Q05397)", "sequence (Q05397 2-1052 limits assumed)": "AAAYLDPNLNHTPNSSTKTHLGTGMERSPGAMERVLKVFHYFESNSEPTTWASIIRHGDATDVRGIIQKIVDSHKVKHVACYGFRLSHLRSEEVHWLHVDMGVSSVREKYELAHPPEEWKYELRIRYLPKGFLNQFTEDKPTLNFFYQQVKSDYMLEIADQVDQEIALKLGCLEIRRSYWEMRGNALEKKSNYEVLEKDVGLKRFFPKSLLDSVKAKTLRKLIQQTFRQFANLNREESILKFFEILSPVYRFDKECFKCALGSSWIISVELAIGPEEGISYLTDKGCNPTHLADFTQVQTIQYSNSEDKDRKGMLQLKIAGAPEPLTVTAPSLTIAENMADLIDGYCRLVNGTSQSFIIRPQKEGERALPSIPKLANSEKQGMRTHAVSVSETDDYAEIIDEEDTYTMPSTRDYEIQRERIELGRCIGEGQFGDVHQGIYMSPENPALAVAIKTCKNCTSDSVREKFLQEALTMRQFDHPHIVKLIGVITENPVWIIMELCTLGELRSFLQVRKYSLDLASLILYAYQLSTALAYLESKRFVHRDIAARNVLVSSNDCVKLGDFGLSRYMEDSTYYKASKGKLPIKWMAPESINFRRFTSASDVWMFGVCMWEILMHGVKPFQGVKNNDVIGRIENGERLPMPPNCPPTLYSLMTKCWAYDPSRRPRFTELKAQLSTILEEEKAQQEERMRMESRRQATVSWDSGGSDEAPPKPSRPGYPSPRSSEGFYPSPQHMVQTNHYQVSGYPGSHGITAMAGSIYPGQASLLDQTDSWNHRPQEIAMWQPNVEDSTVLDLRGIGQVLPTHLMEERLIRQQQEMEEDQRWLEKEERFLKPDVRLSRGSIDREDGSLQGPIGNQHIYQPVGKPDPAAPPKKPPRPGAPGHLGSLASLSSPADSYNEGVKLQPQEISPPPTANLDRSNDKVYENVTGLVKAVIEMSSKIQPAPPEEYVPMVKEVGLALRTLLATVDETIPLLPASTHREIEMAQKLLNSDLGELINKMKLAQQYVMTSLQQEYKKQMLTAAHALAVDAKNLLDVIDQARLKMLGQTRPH", "settings": "at 1 µM"}},
  "data": [
    {"smiles": "O=c1cc(N2CCOCC2)oc2c1ccc1ccccc12", "values": [
      {"measurement": "residual activity", "setting": "[1]", "value": 94, "unit": "%"},
      {"measurement": "residual activity", "setting": "[2]", "value": 103, "unit": "%"},
      {"measurement": "residual activity", "setting": "[3]", "value": 124, "unit": "%"},
      {"measurement": "residual activity", "setting": "[4]", "value": 93, "unit": "%"},
      {"measurement": "residual activity", "setting": "[5]", "value": 103, "unit": "%"},
      {"measurement": "residual activity", "setting": "[6]", "value": 84, "unit": "%"},
      {"measurement": "residual activity", "setting": "[7]", "value": 100, "unit": "%"},
      {"measurement": "residual activity", "setting": "[8]", "value": 97, "unit": "%"},
      {"measurement": "residual activity", "setting": "[9]", "value": 95, "unit": "%"},
      {"measurement": "residual activity", "setting": "[10]", "value": 89, "unit": "%"},
      {"measurement": "residual activity", "setting": "[11]", "value": 101, "unit": "%"},
      {"measurement": "residual activity", "setting": "[12]", "value": 108, "unit": "%"},
      {"measurement": "residual activity", "setting": "[13]", "value": 106, "unit": "%"},
      {"measurement": "residual activity", "setting": "[14]", "value": 92, "unit": "%"},
      {"measurement": "residual activity", "setting": "[15]", "value": 132, "unit": "%"}
    ]}
  ]
}
